Test results from article PMC7862700, “An all-to-all approach to the identification of sequence-specific readers for epigenetic DNA modifications on cytosine”.

Columns and labels:
Assay in all cases: DAPPL (digital affinity profiling via proximity ligation, sequencing); 10 mM Tris-HCl pH 7.5, 50 mM NaCl, 1 mM DTT, 4% glycerol, room temperature, 30 min; GST-TFs on glutathione beads, 16-mer random dsDNA library, 0.1% formaldehyde crosslink after washing; high values mean tight binding
Conditions in all cases: protein: recombinant; tags: N-terminal GST; dsDNA, one strand shown
[1] = biological target: T1, FLI1 (Homo sapiens, UniProt Q01543 1-452)
T1 sequence: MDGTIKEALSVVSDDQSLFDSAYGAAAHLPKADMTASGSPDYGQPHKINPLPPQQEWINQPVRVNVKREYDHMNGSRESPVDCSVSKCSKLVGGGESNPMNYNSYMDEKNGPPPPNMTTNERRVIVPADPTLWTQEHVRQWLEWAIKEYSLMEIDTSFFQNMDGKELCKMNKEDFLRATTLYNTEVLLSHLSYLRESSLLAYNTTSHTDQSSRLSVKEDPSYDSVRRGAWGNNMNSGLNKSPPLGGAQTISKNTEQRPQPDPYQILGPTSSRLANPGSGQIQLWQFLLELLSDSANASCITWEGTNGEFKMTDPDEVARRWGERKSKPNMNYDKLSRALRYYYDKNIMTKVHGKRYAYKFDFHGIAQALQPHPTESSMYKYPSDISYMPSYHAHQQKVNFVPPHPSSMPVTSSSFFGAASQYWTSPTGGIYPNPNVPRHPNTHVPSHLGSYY
In short: (§1)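 Sequencing on an Illumina NextSeq500 followed washing, crosslinking with 0.1% formaldehyde, proximity ligation (BsaI/T4 ligase, 1 h, 37 °C) and PCR amplification of pools that had been incubated for 30 min at room temperature with 200 nmole of a random double-stranded 16-mer DNA library in Tris/NaCl/DTT/glycerol buffer. Each pool held DNA-barcoded human transcription factors, expressed in yeast as GST fusions and captured on glutathione beads, plus a tag-only sample. Binding signal is a hexamer's read frequency for a factor divided by its frequency in the tag-only sample.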

[2] = biological target: T2, ELK1 (Homo sapiens, UniProt P19419 1-428)
T2 sequence: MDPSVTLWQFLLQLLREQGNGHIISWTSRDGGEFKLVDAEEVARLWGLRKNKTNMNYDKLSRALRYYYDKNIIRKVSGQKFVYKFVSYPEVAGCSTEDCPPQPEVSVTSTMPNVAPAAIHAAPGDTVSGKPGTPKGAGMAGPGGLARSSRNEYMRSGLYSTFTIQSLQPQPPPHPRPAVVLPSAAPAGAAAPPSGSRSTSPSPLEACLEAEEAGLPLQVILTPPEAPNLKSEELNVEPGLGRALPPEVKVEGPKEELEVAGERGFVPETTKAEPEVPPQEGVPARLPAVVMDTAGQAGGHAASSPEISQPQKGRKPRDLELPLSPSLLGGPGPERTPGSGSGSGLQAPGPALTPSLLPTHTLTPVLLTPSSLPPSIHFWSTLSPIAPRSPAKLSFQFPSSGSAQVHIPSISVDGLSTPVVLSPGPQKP
In short: as §1

[3] = biological target: T3, ERG (Homo sapiens, UniProt P11308 1-479)
T3 sequence: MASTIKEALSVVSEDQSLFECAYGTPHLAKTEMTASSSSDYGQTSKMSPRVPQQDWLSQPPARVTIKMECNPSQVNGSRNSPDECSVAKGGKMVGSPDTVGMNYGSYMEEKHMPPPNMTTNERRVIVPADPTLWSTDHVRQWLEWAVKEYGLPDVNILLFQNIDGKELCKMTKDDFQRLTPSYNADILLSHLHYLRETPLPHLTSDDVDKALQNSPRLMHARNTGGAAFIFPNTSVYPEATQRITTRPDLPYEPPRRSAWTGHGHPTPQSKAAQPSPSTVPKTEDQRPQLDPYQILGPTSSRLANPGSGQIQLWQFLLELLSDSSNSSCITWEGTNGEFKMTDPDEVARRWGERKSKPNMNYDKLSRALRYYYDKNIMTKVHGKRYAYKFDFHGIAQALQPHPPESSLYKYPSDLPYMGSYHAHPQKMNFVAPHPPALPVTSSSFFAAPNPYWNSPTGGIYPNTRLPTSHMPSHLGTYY
In short: as §1

[4] = biological target: ELF1 (Homo sapiens, UniProt P32519 1-619)
In short: as §1

[5] = biological target: T4, EHF (Homo sapiens, UniProt Q9NZC4 1-300)
T4 sequence: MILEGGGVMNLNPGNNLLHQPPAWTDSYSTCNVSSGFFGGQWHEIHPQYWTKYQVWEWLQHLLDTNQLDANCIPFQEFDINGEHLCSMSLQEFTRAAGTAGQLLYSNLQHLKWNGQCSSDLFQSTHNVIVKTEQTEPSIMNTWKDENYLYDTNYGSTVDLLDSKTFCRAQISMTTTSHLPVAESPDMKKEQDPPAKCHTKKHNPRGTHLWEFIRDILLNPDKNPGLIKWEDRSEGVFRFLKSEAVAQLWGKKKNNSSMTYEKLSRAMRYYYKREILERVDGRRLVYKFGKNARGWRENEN
In short: as §1

[6] = biological target: SPI1 (Homo sapiens, UniProt P17947 1-270)
In short: as §1

[7] = biological target: SPIB (Homo sapiens, UniProt Q01892 1-262)
In short: as §1

[8] = biological target: T5, ELK3 (Homo sapiens, UniProt P41970 1-407)
T5 sequence: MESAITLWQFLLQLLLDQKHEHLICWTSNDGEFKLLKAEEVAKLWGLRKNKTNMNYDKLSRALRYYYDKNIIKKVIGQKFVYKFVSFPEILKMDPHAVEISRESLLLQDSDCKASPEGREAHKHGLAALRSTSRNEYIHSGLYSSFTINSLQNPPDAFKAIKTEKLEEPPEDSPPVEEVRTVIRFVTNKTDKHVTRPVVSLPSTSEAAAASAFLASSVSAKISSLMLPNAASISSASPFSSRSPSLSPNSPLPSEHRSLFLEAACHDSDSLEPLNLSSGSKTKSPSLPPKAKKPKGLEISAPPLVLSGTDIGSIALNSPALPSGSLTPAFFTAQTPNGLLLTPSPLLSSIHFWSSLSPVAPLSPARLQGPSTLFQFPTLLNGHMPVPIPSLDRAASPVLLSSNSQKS
In short: as §1

[9] = biological target: T6, SPIC (Homo sapiens, UniProt Q8N5J4 1-248)
T6 sequence: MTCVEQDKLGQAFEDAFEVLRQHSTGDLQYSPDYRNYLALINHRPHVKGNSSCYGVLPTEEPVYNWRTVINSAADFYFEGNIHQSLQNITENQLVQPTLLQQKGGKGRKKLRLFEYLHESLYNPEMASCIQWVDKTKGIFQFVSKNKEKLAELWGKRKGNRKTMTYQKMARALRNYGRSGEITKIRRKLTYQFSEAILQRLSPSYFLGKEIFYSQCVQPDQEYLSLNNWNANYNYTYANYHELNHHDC
In short: as §1

[10] = biological target: ELF4 (Homo sapiens, UniProt Q99607 1-663)
In short: as §1

[11] = biological target: T7, ELK4 (Homo sapiens, UniProt P28324-2 1-405)
T7 sequence: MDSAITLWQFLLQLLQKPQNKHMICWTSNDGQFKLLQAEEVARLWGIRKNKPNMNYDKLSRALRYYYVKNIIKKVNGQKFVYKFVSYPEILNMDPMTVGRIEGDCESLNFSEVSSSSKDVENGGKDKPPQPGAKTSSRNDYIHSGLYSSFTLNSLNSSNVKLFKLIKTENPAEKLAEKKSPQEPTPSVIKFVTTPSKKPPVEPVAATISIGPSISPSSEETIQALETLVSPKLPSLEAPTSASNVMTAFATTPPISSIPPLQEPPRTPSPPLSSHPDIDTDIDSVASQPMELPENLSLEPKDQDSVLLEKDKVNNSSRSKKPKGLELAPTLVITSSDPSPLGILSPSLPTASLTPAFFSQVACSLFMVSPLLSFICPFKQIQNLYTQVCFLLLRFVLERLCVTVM
In short: as §1

[12] = biological target: ETV1 (Homo sapiens, UniProt P50549 1-477)
In short: as §1

[13] = biological target: T8, ERF (Homo sapiens, UniProt P50548 1-548)
T8 sequence: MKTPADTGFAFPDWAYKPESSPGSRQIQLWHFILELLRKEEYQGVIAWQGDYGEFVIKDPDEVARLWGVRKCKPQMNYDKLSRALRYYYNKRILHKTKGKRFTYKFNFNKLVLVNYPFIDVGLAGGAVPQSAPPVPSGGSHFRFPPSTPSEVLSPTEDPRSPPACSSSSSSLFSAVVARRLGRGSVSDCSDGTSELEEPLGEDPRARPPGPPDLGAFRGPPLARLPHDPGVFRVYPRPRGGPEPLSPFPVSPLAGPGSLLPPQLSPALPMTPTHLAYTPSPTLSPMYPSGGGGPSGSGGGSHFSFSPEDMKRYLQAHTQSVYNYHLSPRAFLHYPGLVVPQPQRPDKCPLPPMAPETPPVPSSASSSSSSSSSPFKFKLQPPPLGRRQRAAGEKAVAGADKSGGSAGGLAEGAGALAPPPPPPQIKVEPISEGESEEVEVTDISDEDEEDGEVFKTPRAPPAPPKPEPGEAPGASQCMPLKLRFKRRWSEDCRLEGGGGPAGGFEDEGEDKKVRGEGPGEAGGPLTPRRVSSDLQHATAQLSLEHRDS
In short: as §1

[14] = biological target: T9, ETV3L (Homo sapiens, UniProt Q6ZN32 1-361)
T9 sequence: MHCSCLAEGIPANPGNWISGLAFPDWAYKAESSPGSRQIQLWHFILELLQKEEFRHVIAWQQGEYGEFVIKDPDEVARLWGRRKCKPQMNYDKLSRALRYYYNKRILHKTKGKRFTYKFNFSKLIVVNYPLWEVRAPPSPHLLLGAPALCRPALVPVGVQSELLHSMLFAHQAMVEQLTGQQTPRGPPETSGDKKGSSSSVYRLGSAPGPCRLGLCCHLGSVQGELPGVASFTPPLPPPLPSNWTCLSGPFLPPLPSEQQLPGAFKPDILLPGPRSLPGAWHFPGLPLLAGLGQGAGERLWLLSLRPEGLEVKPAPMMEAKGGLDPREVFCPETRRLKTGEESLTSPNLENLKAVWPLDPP
In short: as §1

[15] = biological target: T10, ETS2 (Homo sapiens, UniProt P15036 1-469)
T10 sequence: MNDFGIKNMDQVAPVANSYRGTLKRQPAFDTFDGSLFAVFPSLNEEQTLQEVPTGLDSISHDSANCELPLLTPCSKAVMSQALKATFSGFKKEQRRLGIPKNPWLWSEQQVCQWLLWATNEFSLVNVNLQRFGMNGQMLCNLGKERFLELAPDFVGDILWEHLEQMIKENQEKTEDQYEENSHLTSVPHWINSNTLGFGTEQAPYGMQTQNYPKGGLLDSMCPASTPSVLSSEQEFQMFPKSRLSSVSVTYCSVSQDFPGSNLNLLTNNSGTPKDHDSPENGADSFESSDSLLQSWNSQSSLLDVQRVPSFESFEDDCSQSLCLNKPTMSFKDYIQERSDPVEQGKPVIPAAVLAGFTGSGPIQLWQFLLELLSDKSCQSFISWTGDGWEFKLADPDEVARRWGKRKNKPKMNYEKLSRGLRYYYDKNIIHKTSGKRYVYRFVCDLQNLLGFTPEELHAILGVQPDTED
In short: as §1

[16] = biological target: T11, ELF5 (Homo sapiens, UniProt Q9UKW6-2 1-255)
T11 sequence: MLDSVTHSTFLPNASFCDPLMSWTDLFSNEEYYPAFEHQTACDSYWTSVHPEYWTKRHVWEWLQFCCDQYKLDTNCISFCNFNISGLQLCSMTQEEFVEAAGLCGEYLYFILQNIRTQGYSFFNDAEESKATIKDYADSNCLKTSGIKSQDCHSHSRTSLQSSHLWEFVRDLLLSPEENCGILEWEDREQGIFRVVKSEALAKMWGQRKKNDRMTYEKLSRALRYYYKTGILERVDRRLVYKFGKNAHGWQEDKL
In short: as §1

[17] = biological target: ETV6 (Homo sapiens, UniProt P41212 1-452)
In short: as §1

Chain of SPIB (Q01892 whole entry): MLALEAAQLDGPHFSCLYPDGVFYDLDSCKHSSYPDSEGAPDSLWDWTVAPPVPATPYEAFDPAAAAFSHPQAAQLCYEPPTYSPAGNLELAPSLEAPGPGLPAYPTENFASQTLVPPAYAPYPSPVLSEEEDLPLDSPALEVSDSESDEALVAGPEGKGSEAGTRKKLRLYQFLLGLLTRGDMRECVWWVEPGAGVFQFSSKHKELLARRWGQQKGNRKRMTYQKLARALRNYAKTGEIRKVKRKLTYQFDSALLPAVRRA
Chain of ETV6 (P41212 whole entry): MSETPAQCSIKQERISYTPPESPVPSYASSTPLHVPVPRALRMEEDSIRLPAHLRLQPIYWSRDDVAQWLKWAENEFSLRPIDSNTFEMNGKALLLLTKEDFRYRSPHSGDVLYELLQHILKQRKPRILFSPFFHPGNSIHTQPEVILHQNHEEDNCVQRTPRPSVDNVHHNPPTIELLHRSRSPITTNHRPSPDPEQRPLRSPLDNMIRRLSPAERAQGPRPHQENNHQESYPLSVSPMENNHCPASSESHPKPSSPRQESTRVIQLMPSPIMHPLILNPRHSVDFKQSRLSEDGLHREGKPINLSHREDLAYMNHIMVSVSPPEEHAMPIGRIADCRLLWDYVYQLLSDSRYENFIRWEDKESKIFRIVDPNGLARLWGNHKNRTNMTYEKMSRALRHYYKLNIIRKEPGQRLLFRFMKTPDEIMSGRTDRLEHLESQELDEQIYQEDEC
Chain of ELF1 (P32519 whole entry): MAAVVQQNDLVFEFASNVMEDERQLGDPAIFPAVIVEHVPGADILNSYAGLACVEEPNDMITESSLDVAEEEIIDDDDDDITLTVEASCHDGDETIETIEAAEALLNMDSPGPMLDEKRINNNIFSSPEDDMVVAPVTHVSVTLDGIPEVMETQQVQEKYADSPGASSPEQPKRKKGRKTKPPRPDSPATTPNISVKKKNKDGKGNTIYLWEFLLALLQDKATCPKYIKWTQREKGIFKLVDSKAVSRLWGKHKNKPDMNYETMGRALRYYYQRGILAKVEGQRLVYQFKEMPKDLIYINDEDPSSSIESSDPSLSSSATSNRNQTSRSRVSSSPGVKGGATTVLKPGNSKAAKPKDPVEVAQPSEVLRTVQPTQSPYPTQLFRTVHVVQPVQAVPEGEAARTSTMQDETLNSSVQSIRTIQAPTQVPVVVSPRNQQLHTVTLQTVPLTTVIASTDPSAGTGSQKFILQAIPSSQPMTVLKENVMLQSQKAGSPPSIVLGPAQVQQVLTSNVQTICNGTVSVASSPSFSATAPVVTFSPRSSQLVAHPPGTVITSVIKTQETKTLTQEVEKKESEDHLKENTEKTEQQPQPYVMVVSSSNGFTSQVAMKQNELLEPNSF
Chain of ETV1 (P50549 whole entry): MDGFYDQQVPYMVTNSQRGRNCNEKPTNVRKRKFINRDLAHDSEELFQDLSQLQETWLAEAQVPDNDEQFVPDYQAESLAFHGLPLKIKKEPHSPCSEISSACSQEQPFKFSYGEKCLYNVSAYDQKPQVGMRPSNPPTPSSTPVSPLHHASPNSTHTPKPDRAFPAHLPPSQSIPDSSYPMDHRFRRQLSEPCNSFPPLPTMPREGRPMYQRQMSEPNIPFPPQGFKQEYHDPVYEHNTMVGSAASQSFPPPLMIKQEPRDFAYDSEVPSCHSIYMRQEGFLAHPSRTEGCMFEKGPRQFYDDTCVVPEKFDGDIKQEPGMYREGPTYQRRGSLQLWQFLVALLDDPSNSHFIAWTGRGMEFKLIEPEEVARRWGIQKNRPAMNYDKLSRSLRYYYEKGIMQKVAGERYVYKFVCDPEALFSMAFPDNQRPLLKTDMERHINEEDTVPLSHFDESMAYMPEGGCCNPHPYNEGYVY
Chain of ELF4 (Q99607 whole entry): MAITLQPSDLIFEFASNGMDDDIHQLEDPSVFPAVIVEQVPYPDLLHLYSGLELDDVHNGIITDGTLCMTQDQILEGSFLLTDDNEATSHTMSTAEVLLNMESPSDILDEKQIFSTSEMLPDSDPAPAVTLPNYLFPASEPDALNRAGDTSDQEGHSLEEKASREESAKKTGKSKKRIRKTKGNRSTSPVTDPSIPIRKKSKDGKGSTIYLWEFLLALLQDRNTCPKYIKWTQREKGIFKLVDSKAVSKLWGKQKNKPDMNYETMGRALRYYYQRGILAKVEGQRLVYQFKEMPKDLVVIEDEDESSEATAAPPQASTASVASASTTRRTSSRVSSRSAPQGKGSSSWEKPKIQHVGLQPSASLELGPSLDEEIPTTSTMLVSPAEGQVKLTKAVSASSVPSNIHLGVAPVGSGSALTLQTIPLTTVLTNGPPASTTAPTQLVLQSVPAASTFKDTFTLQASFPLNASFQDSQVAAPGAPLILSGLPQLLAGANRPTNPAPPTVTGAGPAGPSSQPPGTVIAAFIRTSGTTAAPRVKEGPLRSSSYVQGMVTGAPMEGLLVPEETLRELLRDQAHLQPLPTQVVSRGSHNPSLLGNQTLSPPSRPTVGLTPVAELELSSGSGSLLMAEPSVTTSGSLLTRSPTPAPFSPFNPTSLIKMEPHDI

TGGTTG was tested, and the binding signal [1] was 1.04 fold enrichment (6-mer frequency, TF over GST control), the binding signal [2] was 1.02 fold enrichment (6-mer frequency, TF over GST control) and the binding signal [3] was 1.01 fold enrichment (6-mer frequency, TF over GST control). The binding signal [4] was 1.02 fold enrichment (6-mer frequency, TF over GST control), the binding signal [5] was 1.02 fold enrichment (6-mer frequency, TF over GST control) and the binding signal [6] was 1.06 fold enrichment (6-mer frequency, TF over GST control). The binding signal [7] was 1.08 fold enrichment (6-mer frequency, TF over GST control), the binding signal [8] was 1.03 fold enrichment (6-mer frequency, TF over GST control) and the binding signal [9] was 1.08 fold enrichment (6-mer frequency, TF over GST control). For the same sequence, the binding signal [10] was 1.03 fold enrichment (6-mer frequency, TF over GST control), the binding signal [11] was 1.09 fold enrichment (6-mer frequency, TF over GST control) and the binding signal [12] was 1.05 fold enrichment (6-mer frequency, TF over GST control). For the same sequence, the binding signal [13] was 1.1 fold enrichment (6-mer frequency, TF over GST control), the binding signal [14] was 1.03 fold enrichment (6-mer frequency, TF over GST control) and the binding signal [15] was 1.08 fold enrichment (6-mer frequency, TF over GST control). The binding signal [16] was 1 fold enrichment (6-mer frequency, TF over GST control) and the binding signal [17] was 1 fold enrichment (6-mer frequency, TF over GST control).
